Compound activity: PubChem BioAssay, National Center for Advancing Translational Sciences (NCATS)
KDM5B inhibitor: Primary screen for KDM5B Histone Demethylases FDH-coupled qHTS; Lysine-specific demethylase 5B (Homo sapiens), Q9UGL1; KDM5B demethylase, FDH-coupled NADH fluorescence (FDH is formaldehyde dehydrogenase); Potency, µM (highest dose often 57.7 µM), actives largely listed as inhibitors; hit rate 2.6% among 220,000; AID 1347165, 2019; active = well fitted inhibition curve with a large enough effect; inconclusive = small, poorly fitted or top-dose-only effect; inactive = no such curve, though single readings can be large or run the other way; also: potency is read from the fitted curve at half-maximal effect; 0% is about no effect; nearly all actives have a fitted effect of over 70% in size
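KDM5BΔAP (200 nM final) in 50 mM HEPES pH 7.5, 0.01% Tween-20 was preincubated 10 min at RT with compound over a concentration range. Substrate mix (H3K4me3 12.5 µM, α-KG 25 µM, Fe²⁺, ascorbate, NAD⁺, FDH) was added, and NADH fluorescence change over 30 min gave dose-response curves.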
IP6K1 inh: Primary qHTS assay for small molecule inhibitors of Inositol hexaphosphate kinase 1 (IP6K1); AID 1645851, 2021; IP6K1 kinase, ADP-Glo luminescence, 2 h; stronger effect = lower value; hit rate 0.81% among 140,000; Inositol hexakisphosphate kinase 1 (Homo sapiens), Q92551; activity change, % (series mostly up to about 58 µM); in the data active = activity change below about -25%; also: % is scaled to controls: 0 for no effect and ±100 for the full control effect
Target sequence (Q92551 whole entry, looked up): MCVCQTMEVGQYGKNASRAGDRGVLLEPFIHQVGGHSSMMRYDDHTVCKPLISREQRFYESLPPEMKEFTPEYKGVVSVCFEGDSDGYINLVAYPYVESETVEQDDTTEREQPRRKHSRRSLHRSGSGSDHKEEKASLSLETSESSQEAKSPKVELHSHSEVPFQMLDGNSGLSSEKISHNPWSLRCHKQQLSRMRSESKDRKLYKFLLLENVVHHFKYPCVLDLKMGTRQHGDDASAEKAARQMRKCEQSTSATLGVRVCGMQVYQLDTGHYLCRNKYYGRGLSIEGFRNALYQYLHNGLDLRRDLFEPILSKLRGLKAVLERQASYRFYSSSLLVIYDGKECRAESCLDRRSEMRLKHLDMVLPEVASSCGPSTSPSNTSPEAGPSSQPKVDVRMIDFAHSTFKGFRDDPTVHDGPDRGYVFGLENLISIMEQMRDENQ
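ADP-Glo luminescence measures ADP made by human IP6K1 during a 2 h RT reaction with ATP/IP6 (mix at 1.3 mM/130 uM); top library doses 57.5 and 19.1 uM final.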
* = called active by the depositor; i = inactive; ? = inconclusive; / = not tested or not shown. Sampled rows, rich in hits. Any-hit rate of the full collection: about 2.8%.

SMILES | KDM5B inhibitor | IP6K1 inh
O=C(NCc1ccc(F)cc1)C1CCN(Cc2ccccc2-c2ccccc2F)CC1 | / | 14
COc1ccc(C(=O)N2CC[C@H]3C(=O)NCCCCCCN(Cc4ccncc4)[C@@H]3C2)c(OC)n1 | ? | 3
Cc1noc(C)c1C(=O)NCC1Cn2cccc2CN1C (configuration not stated) | ? | -8
Cn1ccc2c(C(=O)NCc3cccnc3)nc(-c3ccccc3C(F)(F)F)cc21 | 35µM* | 3
O=C(NCc1ccnc2[nH]ccc12)c1ccncc1 | i | 9
CN1CCN(c2ccc(-c3noc([C@@H]4CCCN4Cc4ccccc4)n3)cn2)CC1 | ? | -3
Cc1ccccc1C(=O)N1CCN(c2ccc3nnc(C)n3n2)CC1 | / | -4
Cc1ccc(CC(=O)NC2CCN(c3cnn(C)c(=O)c3)CC2)cc1 | i | 7
COc1ccc(N(Cc2cc3cc(OC)ccc3[nH]c2=O)C(=O)c2cccc(Cl)c2)cc1 | i | -7
CCC1CCCCN1CCCNC(=O)CCc1cc2cc(OC)ccc2[nH]c1=O (configuration not stated) | 32µM* | 14
COc1ccccc1CNC(=O)c1cc2c(N3CCSCC3)nc(C)cn2n1 | 7.1µM* | 0
COc1ccc(CCc2nc3nccc(-c4ccc(OC)c(OC)c4)n3n2)cc1OC | ? | -5
CCCCn1nc(C(=O)Nc2ccc(OC)c(OC)c2)c2ccccc2c1=O | i | /
COC(=O)CNC(=O)c1cc(-c2ccc(Cl)cc2Cl)nc2c1cnn2C | 79µM* | -2
O=C(NCc1ccco1)N1CCc2nc3cc(-c4ccccc4Cl)[nH]n3c(=O)c2C1 | 14µM* | 0
Cn1c(N2CCN(C(=O)C[C@H]3NC(=O)c4ccccc4NC3=O)CC2)nc2ccccc21 | i | 1
COc1ccccc1-n1cc(-c2ccnc(N3CC(n4cccn4)C3)n2)cn1 | 32µM* | 19
N#Cc1cccnc1N1CCN(Cc2ccccc2F)C(CCO)C1 (configuration not stated) | ? | 3
COc1ccc(CN2CCn3c(nn(-c4ccc([N+](=O)[O-])cc4)c3=O)C2)cc1 | 32µM* | 11
Cc1ccc(Nc2ccnc(N3CCC(NC(=O)c4ccc(C(F)(F)F)cc4)CC3)n2)cc1 | / | -7
COc1ccc(NC(=O)c2nc3ccccc3nc2N2CCOCC2)c(OC)c1 | i | /
Cc1cccc(N2CCN(C(=O)CN3CC4(CCCCC4)CC3=O)CC2)n1 | 32µM* | 0
COc1cccc(CN2CCNc3cc(-c4ccnc(C)c4)ncc3C2)c1 | ? | -20
Cc1cc(F)ccc1-c1[nH]nc2ncc(-c3cn[nH]c3)nc12 | 28µM* | -21
Cc1ccc(C)c([S+](=O)([O-])c2nnn3c2nc(N2CCC(F)CC2)c2ccccc23)c1 | 79µM* | 5
SMILES | KDM5B inhibitor | IP6K1 inh
CSc1ccc(/C=C/c2nc3ccccc3n2S(=O)(=O)c2cccc(Cl)c2)cc1 | ? | -41*
CCNC(=O)CC1COCCN1C(=O)c1csc(-c2cccs2)n1 (configuration not stated) | 22µM* | 5
C=CCNc1nc(C(=O)OCC(=O)N(C)CC(=O)Nc2ccc(C)cc2)cs1 | i | /
CC(=O)N1CCN(C(=O)c2ccc3nnc(-c4ccoc4)n3c2)CC1 | / | -8
CCN1CCN(C(=O)c2cn3cc(-c4ccc(OC)cc4)sc3n2)CC1 | / | -4
COc1ccc(CCNC(=S)Nc2cccc(F)c2)cc1 | i | /
O=C(CCC(=O)c1ccc(F)cc1)OCc1cccc([N+](=O)[O-])c1 | i | /
CCn1ccc(C(=O)NCc2cccnc2N(C)CCc2ccccn2)n1 | 28µM* | 5
C[S+](=O)([O-])N1CCc2nc(C3CC3)nc(-c3ccc(Cl)cc3)c2C1 | / | -7
CC(=O)C1=CC[C@H]2[C@@H]3CC=C4C[C@@H](O)CC[C@]4(C)[C@H]3CC[C@]12C | i | /
CC(=O)Nc1cccc(-c2cc3c(ccn3Cc3ccncc3)c(N3CCOCC3)n2)c1 | 28µM* | -2
CCc1nncn1C1CCN(S(=O)(=O)c2ccc(Cl)s2)CC1 | / | 12
O=C1COc2ccc(-c3ccncc3)nc2CN1Cc1ccccc1 | 35µM* | 4
O=C(Cc1cccc(Cl)c1)NCC1COc2ncncc2C(=O)N1CC1CC1 (configuration not stated) | i | -6
O=C(Cc1c[nH]c2ccccc12)NCC(=O)N1CCCCCNC(=O)CC1c1ccccc1 (configuration not stated) | i | -10
O=C(NC1CC1)C1CCCN(c2nccc(Nc3ccccc3F)n2)C1 (configuration not stated) | / | 0
O=C(CCn1cnc(-c2ccccc2)c1-c1cc2ccccc2[nH]1)N1CCCC1 | ? | -14
CN1CCOc2c(C(=O)NCc3cnn(C)c3)cc(-c3ccc(CO)cc3)cc21 | 20µM* | -23
Cc1ccc(C#N)c(N2CC[C@@]3(O)CCN(S(=O)(=O)N(C)C)C[C@H]3C2)n1 | 28µM* | 0
CCCc1noc(-c2cccn3c(CNC(=O)c4ccc(OC)cc4)nnc23)n1 | ? | 5
O=c1cc(N2CCOCC2)oc2c(-c3ccccc3Oc3ccccc3)nccc12 | ? | -18
Cc1cc(C(F)(F)F)nn1CC(=O)NCCc1ncc(C)n1C(C)C | / | 9
CCCNC(=O)N1CCC(c2ncc(C)n2Cc2ccc(F)cc2)C1 (configuration not stated) | / | 17
O=C1CC(c2noc(-c3ccc(F)cc3)n2)CN1c1ccc(Cl)cc1 (configuration not stated) | ? | 15
CN(C)C[C@@H]1CN(c2ccccn2)C[C@H]1NC(=O)c1cccc(C#N)c1 | ? | -2
SMILES | KDM5B inhibitor | IP6K1 inh
COc1ccc(Cc2nc3nccc(-c4ccco4)n3n2)cc1 | i | -3
CC[C@H]1COCCN1C(=O)c1csc(Cc2ccccc2)n1 | i | 3
N#Cc1ccc(NS(N)(=O)=O)cc1 | i | /
COc1ccccc1-c1nc2nccc(-c3ccncc3)n2n1 | i | -3
COCCC(=O)N1CCCCC1c1noc(COc2ccc(C)cc2)n1 (configuration not stated) | i | 11
CN(C(=O)c1ccc2nc(-c3ccc(F)cc3)cn2c1)C1CCOCC1 | 22µM* | 18
CC(C)CNc1ccc2c(n1)C(C)(C(=O)NC1COC1)CN(Cc1ccccc1)C2 (configuration not stated) | 32µM* | 33
Cc1noc2c(-c3cccnc3)cc(-c3cccs3)nc12 | ? | 6
